According to PubChem BioAssay AID1159580 (chemical genetic matrix, 2015):
In all, about 5,500 compounds went through this assay and about 2,000 (36%) were called active. Inconclusive results (about 18%) are left out. Rule as the data show it: active = normalized growth mostly below about 0.91 (no sharp cut-off); inconclusive = no clear call, values can overlap the other calls; inactive = mostly above about 0.92. Some of the results follow.

Test: chemical genetic growth profiling, strain panel (AID 1159580);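 also: tested at 20 µM; growth read once vehicle control cultures reached saturation at 30 °C; 1 = growth at the plate median or of vehicle wells; lower values mean less growth of the strain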
Settings: S. cerevisiae deletion strains, growth OD
[1] = locus YAL040C, strain CLN3, active compounds read low
[2] = locus YCL061C, strain MRC1 (second series), active compounds read low
[3] = locus YDR150W, strain NUM1, active compounds read low
[4] = locus YDR363W, strain ESC2, active compounds read low
[5] = locus YER002W, strain NOP16, active compounds read low
[6] = locus YMR307W, strain GAS1, active compounds read low
[7] = locus YNL175C, strain NOP13, active compounds read low
[8] = locus YNL197C, strain WHI3, active compounds read low
[9] = locus YNL224C, strain SQS1, active compounds read low
[10] = locus YOR083W, strain WHI5 (second series), active compounds read low
[11] = locus YPL055C, strain LGE1, active compounds read low

Measured: normalized growth

COC(=O)[C@@H](N)Cc1ccc(O)c(O)c1
inactive: [1] 1.03 | [2] 0.971 | [3] 0.958 | [4] 1 | [5] 1 | [6] 0.995 | [7] 1 | [8] 0.984 | [9] 1 | [10] 0.993 | [11] 0.971 | locus YPL241C, strain CIN2, active compounds read low 1.01

N[C@H](CO)C(=O)O
inactive: locus YAL013W, strain DEP1, active compounds read low 1.03 | [1] 1.01 | [2] 1 | [3] 1 | [4] 1.03 | [5] 0.986 | locus YJR075W, strain HOC1, active compounds read low 1.01 | [6] 1 | locus YNL128W, strain TEP1, active compounds read low 0.999 | [7] 0.995 | [8] 0.999 | [9] 0.997 | locus YNL322C, strain KRE1, active compounds read low 1 | [10] 0.996 | [11] 1.02
